Source: PubChem
IL1B secr inh: inhibitors of inflammasome signaling (IL-1 beta secretion); activity change, % at 57.5 µM; THP-1 LPS/ATP IL-1B secretion, AlphaLISA, 16 h; active compounds read low; hit rate 4.7% among 360,000; in the data active = activity change below about -50%; inconclusive = mostly about -30% to -49%; also: % is scaled to controls: 0 for no effect and ±100 for the full control effect
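Secreted IL-1B measured by AlphaLISA bead assay after 16 h compound exposure of THP-1 cells; compounds (final up to 57.5 uM) added 1 h before LPS (250 ng/mL) and ATP (1.25 mM) stimulation; lower signal means less secretion.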
TGFb SMAD3 inh: blocks TGF-b signaling | HepG2 CAGA-GFP TGF-b/SMAD3 reporter, GFP fluorescence, 18 h; TGF-beta stimulated, 500 pg/mL final | hit rate 1.2% among 410,000 | Potency, µM (titrated, usually from 46.1 µM), without a hit: at the highest dose activity, negative = inhibition, actives largely listed as inhibitors; also: potency is read from the fitted curve at half-maximal effect; % is scaled to controls: 0 for no effect and ±100 for the full control effect; nearly all actives have a fitted effect of over 65% in size
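TGF-beta reporter screen: HEPG2 CAGA-GFP, 1% FBS, 500 pg/mL TGF-beta final, 18 h; per-cell GFP summed per well; curves fitted and categorized by class.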
TDP1 block: blocks human tyrosyl-DNA phosphodiesterase 1. Potency, µM (series often up to 130 µM), inactives show top-dose activity change, negative = inhibition, usual class: inhibitors. recombinant TDP1, AlphaScreen DNA substrate cleavage. hit rate 0.28% among 350,000. Q9NUW8; also: potency is read from the fitted curve at half-maximal effect; % is scaled to controls: 0 for no effect and ±100 for the full control effect; nearly all actives have a fitted effect of over 40% in size
Target sequence (Q9NUW8 whole entry, looked up): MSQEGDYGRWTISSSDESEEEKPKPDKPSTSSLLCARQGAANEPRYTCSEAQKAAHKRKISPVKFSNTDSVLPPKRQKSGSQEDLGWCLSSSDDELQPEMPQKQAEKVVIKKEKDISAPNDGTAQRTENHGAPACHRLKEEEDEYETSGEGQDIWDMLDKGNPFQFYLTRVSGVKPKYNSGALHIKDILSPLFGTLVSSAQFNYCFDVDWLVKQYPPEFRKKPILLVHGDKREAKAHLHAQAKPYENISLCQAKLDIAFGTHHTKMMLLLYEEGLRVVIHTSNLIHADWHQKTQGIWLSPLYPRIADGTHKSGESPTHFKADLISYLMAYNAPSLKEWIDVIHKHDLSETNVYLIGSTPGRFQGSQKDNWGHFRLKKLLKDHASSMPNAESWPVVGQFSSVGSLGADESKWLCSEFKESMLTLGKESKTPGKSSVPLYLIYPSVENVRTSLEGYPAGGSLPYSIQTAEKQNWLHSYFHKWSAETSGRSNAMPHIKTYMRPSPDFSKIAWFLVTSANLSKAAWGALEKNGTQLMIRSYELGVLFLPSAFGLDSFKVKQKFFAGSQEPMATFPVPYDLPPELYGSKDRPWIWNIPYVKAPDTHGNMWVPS
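Recombinant E. coli-expressed Tdp1 (1 nM) preincubated with compound 15 min at RT, then 5'-biotin/3'-phosphotyrosine-FITC DNA substrate (15 nM) added for 5 min. AlphaScreen beads (10 ug/ml) added, 10 min RT; tyrosine-FITC cleavage read as signal loss.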
HepG2 viability: HepG2 cytotoxicity, counter-screen for TGF-b inhibitors; HepG2 CAGA-GFP viability, ATP luminescence, 18 h; hit rate 0.76% among 410,000; AID 588856; Potency, µM (doses to about 46.1 µM), without a hit: at the highest dose activity change, negative = cytotoxicity, hits mostly cytotoxic; also: potency is read from the fitted curve at half-maximal effect
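HepG2 CAGA-GFP cells (1000/well, DMEM with 1% FBS) received compound, then TGF-beta at 500 pg/mL final, and were incubated 18 hours at 37 degrees C. Viability was read by CellTiter-Glo luminescence. Media-only wells were set as complete cell-killing and DMSO as no toxicity.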
TDP1 cell CPT: DT40-hTDP1 cell growth loss with CPT; Potency, µM (top dose mostly 46.2 µM), for the others: at the top dose activity change, negative = growth inhibition, actives largely listed as inhibitors; AID 686979; chicken DT40 Tdp1-/-;hTDP1 cells + 20 nM CPT, ATP luminescence, 48 h; hit rate 12% among 420,000; also: potency is read from the fitted curve at half-maximal effect; % is scaled to controls: 0 for no effect and ±100 for the full control effect; nearly all actives have a fitted effect of over 55% in size
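Chicken DT40 Tdp1-/- cells stably complemented with human TDP1 were seeded at 400 cells/well in medium containing 20 nM camptothecin, exposed to pin-transferred compounds, and grown at 37 °C for at least 48 hr. Viability was read as ATP luminescence.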
TDP1 cell noCPT: qHTS for Inhibitors of human tyrosyl-DNA phosphodiesterase 1 (TDP1): qHTS in cells in absence of CPT; Potency, µM (doses to about 46.2 µM), for inactives: at the highest dose activity change, negative = growth inhibition, most hits filed as inhibitors; AID 686978, 2013; hit rate 15% among 420,000; DT40 Tdp1-/- hTDP1 cells, no CPT, ATP luminescence, 48 h; also: potency is read from the fitted curve at half-maximal effect; % is scaled to controls: 0 for no effect and ±100 for the full control effect; nearly all actives have a fitted effect of over 55% in size
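Chicken DT40 Tdp1-/- cells complemented with human TDP1, screened without camptothecin (DMSO vehicle only), 400 cells/well. Compounds pin-transferred, cells incubated at 37 °C for at least 48 hr. Growth read as ATP-dependent luminescence (CellTiter-Glo, 30 min at RT).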
* marks the source's active call; other numbers are inactive results; ? = inconclusive; . = no result shown; [ ] = dose if it differs, or a comment. Most compounds without a hit are left out; they make up all but 19% or so of the library. Unless noted, calls follow the shape of the dose curve; as a rule, active = well fitted curve in the direction sought with a large enough effect; inconclusive = small, poorly fitted or top-dose-only effect, or another doubt; inactive = no such curve, though single readings can be large; an effect the other way counts as inactive or inconclusive.

SMILES | IL1B secr inh | TGFb SMAD3 inh | TDP1 block | HepG2 viability | TDP1 cell CPT | TDP1 cell noCPT
COc1ccc(S(=O)(=O)Nc2ccc(S(=O)(=O)Nc3nccs3)cc2)cc1 | -10.5 | -3.5% | 4.5% | 4.6% | 6.2% | 0.9%
O=c1oc2ccccc2cc1-c1cn2cc(Cc3ccc(Cl)cc3)sc2n1 | . | 2.5% | -1.1% | 0.1% | 3.26µM* | 2.59µM*
Cc1ccc(Cn2c(-n3nc(C)cc3C)nc3c2c(=O)[nH]c(=O)n3C)cc1 | 3.6 | 2.1% | 1.1% | -11.1% | ? | -22.7%
COc1ccc(NC(=O)Cn2c(SCc3ccc(C)cc3)nc3cccnc32)c(OC)c1 | . | ? | 2.5% | -26.2% | 14.6µM* | ?
C/C(=N\NC(=O)c1cccc(O)c1)c1cccc(NC(=O)c2ccc(F)cc2)c1 | -28.4 | -14.0% | 6.6% | -17.9% | 10.3µM* | ?
CCc1ccc(C(=O)c2c(N)c(-c3nc(-c4ccc5c(c4)OCO5)cs3)c3ccccn23)cc1 | . | 1.2% | 7.6% | 3.5% | -8.6% | -21.0%
CCCCCC(=O)O/N=C(\C)c1ccn(S(=O)(=O)c2ccccc2)c1 | 1.2 | 3.5% | . | 3.1% | 14.6µM* | -88.5%
O=C(O)c1cc([N+](=O)[O-])ccc1Nc1ccccc1 | 18.6 | -11.3% | 1.1% | 1.4% | -0.9% | -3.0%
Cc1cc(F)ccc1Nc1nc2ccc(Cl)cc2n2cnnc12 | . | . | 0.0% | 2.6% | 10.5% | -26.2%
COc1ccc(/C=C2/CC/C(=C\c3ccc(OC)c(OC)c3OC)C2=O)c(OC)c1OC | -21.8 | 7.2% | 5.4% | 17.3% | ? | 8.2µM*
C=C1C(N)CC2CC1C2(C)C (configuration not stated) | . | . | -3.8%[56.1 µM] | . | 6.4% | -4.2%
COc1cc(F)ccc1-c1csc(C(C)(O)c2ccc(F)c(F)c2)n1 (configuration not stated) | 16.9 | ? | . | -40.5% | ? | 18.4µM*
CCOc1cc(C2NC(=O)N(C)C(C)=C2C(=O)OC)cc(Br)c1O (configuration not stated) | 4.5 | 8.3% | 6.8% | -13.9% | 11.4% | -1.4%
CCOc1ccc(NC(=O)CSc2nnc3scc(-c4ccccc4)n23)cc1 | . | 14.5% | . | -4.2% | -23.3% | ?
Nc1ncnc2c1nc(Sc1ccc(Cl)cc1)n2[C@H]1O[C@@H]2COP(=O)(O)O[C@H]2[C@@H]1O | . | . | 8.5%[56.1 µM] | . | . | .
O=C(NCc1ccccn1)c1cc(-c2ccc(Cl)cc2)oc1C(F)(F)F | -20.9 | 11.2µM* | 2.6% | -99.5% | ? | ?
O=C(NC1CCCCC1)c1ccc(Cn2c(SCc3ccc(F)cc3)nc3cccnc32)cc1 | . | -24.6% | 6.2% | -22.8% | -9.2% | -10.3%
C/C(=N\NC(=O)c1ccc(F)cc1)c1cccc(NC(=O)c2cccc(F)c2)c1 | 10.3 | 2.8% | 2.9% | 9.4% | ? | ?
CCOC(=O)c1cc(CC)sc1N1C(=O)CC(Sc2ccccc2C(=O)O)C1=O (configuration not stated) | 26.5 | 9.2% | -2.7% | -1.6% | 2.91µM* | 4.11µM*
COc1ccc(Cl)cc1NC(=S)NNC(=O)C1(C)CC1(Cl)Cl (configuration not stated) | ? | 20µM* | 6.2% | -42.3% | 4.0% | ?
CSc1ccc(NC(=O)Nc2ccccc2C(N)=O)cc1 | 0.0 | -1.1% | -11.4% | -35.2% | 13µM* | ?
CSc1ccc(/C=C/c2nc3ccccc3n2S(=O)(=O)c2ccc(F)c(C)c2)cc1 | . | ? | 7.8% | -96.3% | 18.4µM* | 20.6µM*
O=C(Nc1ccc(Cl)c(Cl)c1)C1=Cc2ccccc2OC1 | ? | ? | -0.5% | -46.2% | ? | 23.1µM*
CC(=O)Nc1ccc(S(=O)(=O)N(C)c2ccc(OCCOc3cccc(C)c3)cc2)cc1 | 4.2 | ? | 12.6µM* | -33.1% | ? | ?
C=C1c2cc3c(cc2NC(=S)N1Cc1ccccc1)OCO3 | . | 0.0% | 5.0% | -4.7% | 16.4µM* | ?
SMILES | IL1B secr inh | TGFb SMAD3 inh | TDP1 block | HepG2 viability | TDP1 cell CPT | TDP1 cell noCPT
O=C1/C(=C/c2ccc([N+](=O)[O-])cc2)C=C(c2ccccc2)N1c1ccc(O)cc1 | -99.3* | 9.1% | 9.1% | -9.4% | 5.17µM* | 2.91µM*
Cc1ccc(NC(=O)CSc2nc3ccccc3c3nc(CCc4c(C)n[nH]c4C)nn23)cc1F | -5.8 | -16.4% | 79.4µM* | -47.1% | 7.31µM* | 6.51µM*
O=[N+]([O-])c1ccc(N/N=C2\CC3CC=CC23)cc1 (configuration not stated) | ? | ? | 8.1% | -21.5% | 23.1µM* | ?
O=C(N/N=C/c1cn(-c2ccccc2)nc1-c1ccc(F)cc1)c1ccc2c(c1)OCO2 | ? | 3.4% | 5.2% | -3.2% | ? | 18.4µM*
CCCc1ccc(-c2cc(C(=O)N3CCN(c4ccccn4)CC3)c3ccccc3n2)cc1 | -1.3 | ? | 2.7% | -50.0% | ? | 18.4µM*
COC(=O)N1[C@H](Cc2ccccc2)C=C[C@]1(C)C(=O)NCc1ccc(N(C)C)cc1 | . | . | 15.3% | . | . | .
CCN1CCOC(=O)C1CC(=O)Nc1ccc(Br)cc1 (configuration not stated) | . | -10.9% | -3.2% | -20.7% | 23.1µM* | ?
CCCCNC(=O)c1ccc2c(c1)N(Cc1ccc(F)cc1)C(=O)c1ccccc1S2=O (configuration not stated) | . | 0.0% | 3.5% | -4.7% | 23.1µM* | 18.4µM*
COc1ccccc1Nc1nc(NCc2ccco2)c2ccccc2n1 | . | ? | 7.0% | -54.2% | ? | 20.6µM*
CCCn1c(=NC(=O)CS(=O)(=O)c2ccccc2)sc2cc(S(C)(=O)=O)ccc21 | -1.4 | -1.3% | -1.5% | 9.7% | 2.7% | -2.2%
CSc1ncc(C(=O)N2CCN(c3cccc(C(F)(F)F)c3)CC2)c(C)n1 | . | -6.0% | 3.7% | -3.4% | ? | 18.4µM*
CC1Nc2ncnc(N3CCc4ccccc4C3)c2N(Cc2ccccc2)C1=O (configuration not stated) | -22.7 | ? | . | -27.0% | 20.6µM* | ?
O=C(Nc1cccnc1)C1=NN(C2CCS(=O)(=O)C2)C(=O)CC1 (configuration not stated) | 14.3 | 4.4% | 4.7% | -4.0% | -17.0% | -26.0%
